FBA Mtb inh = Mtb FBA enzyme inhibitors, primary screen, biochemical, fluorescence, strain H37Rv; Fructose-bisphosphate aldolase (Mycobacterium tuberculosis (strain ATCC 25618 / H37Rv)), …; purified M. tuberculosis FBA, fluorescence read-out; inhibition, % at 1 µM; 2.3% of 360,000 active; AID 588726, 2011; in the data active means inhibition above about 27%;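 further: 0% = vehicle and 100% = reference inhibitor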
Target sequence (P9WQA3 whole entry, looked up): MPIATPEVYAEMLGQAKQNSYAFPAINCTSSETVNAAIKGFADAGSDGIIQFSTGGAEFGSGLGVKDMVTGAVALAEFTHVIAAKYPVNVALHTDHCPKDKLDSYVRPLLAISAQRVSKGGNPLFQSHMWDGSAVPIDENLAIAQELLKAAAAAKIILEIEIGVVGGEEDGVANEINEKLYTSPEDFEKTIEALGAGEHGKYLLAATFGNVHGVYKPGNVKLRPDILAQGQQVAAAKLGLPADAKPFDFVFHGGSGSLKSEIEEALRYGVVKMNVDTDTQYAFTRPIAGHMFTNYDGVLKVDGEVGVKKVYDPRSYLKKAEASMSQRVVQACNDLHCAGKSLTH
TcdB inh = TcdB glycohydrolase inhibitors, primary screen, biochemical, single point, plate reader; AID 652162, 2013; TcdB glycohydrolase enzymatic assay; inhibition, % at 9.99 µM; 0.24% of 350,000 active
GDH-TPI counter-1 = GDH-TPI coupling enzyme inhibitors, primary screen, artefact control for M. tuberculosis FBA inhibitor project, biochemical, absorbance, full deck | 1.2% of 360,000 active | inhibition, % at 4.8 µM | AID 588335, 2011 | GDH-TPI coupled enzyme counterscreen, NADH absorbance; in the data active means inhibition above about 30%;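 further: 0% = DMSO wells and 100% = wells lacking the enzyme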
PrPC surface inh = inhibitors of human cell surface prion protein PrPC, primary screen, cell-based, TR-FRET; Major prion protein (Homo sapiens), P04156; TR-FRET read-out; inhibition, % at 13.8 µM; 0.43% of 370,000 active; AID 720596, 2013; in the data active means inhibition above about 24%; further: 0% = median of the test wells and 100% = reference compound wells
Yp Topo-I inh = Yersinia pestis topoisomerase I inhibitors, primary screen, biochemical, cleavage product accumulation, plate reader, single point; DNA topoisomerase I (Yersinia pestis CO92); Y. pestis Topo-I cleavage product accumulation; activity, % at 10 µM; 0.064% of 360,000 active; AID 504884, 2011; in the data active means activity above about 50%, passing the limit was not always enough
Mtb FBA confirm = M. tuberculosis aldolase blockers, biochemical, fluorescence, strain H37Rv, confirmation; inhibition, % at 1 µM; shares compounds with FBA Mtb inh; AID 651616, 2012; purified M. tuberculosis FBA, fluorescence read-out; 78% of 5,600 active; in the data active means inhibition above about 27%;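 further: 0% = vehicle wells and 100% = reference inhibitor wells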
GDH-TPI counter-2 = GDH-TPI coupling enzyme inhibitors, artefact control for M. tuberculosis FBA inhibitor project, biochemical, fluorescence, high throughput. shares compounds with FBA Mtb inh. GDH-TPI coupled enzyme counterscreen. inhibition, % at 1 µM. 81% of 5,600 active. AID 652141, 2013
Starred values were filed as active, the others as inactive; / = no result given; + = active, no number. Rows were chosen to be rich in hits. Some 3.2% of all compounds tested hit in one or more screens of this group. Unless noted, no stated cut-off is given here; in the data, active means inhibition above about 10%; inactive means the rest.

SMILES | FBA Mtb inh | TcdB inh | GDH-TPI counter-1 | PrPC surface inh | Yp Topo-I inh | Mtb FBA confirm | GDH-TPI counter-2
Cc1noc(C)c1S(=O)(=O)N(C)C[C@H]1OCCCC[C@H](C)Oc2ccc(NC(=O)C3CCCCC3)cc2C(=O)N([C@@H](C)CO)C[C@H]1C | / | 0 | / | / | / | / | /
COc1ccc2cc(C(=O)C3CCCN(C(=O)c4snnc4C)C3)ccc2c1 (configuration not stated) | 108* | 1 | 5 | 2 | 19 | 136* | 117*
O=C(C1CCOCC1)N1CC2(C1)[C@@H](c1ccccc1)[C@H](CO)N2Cc1ccc(Cl)cc1 | / | -2 | / | / | / | / | /
COc1cccc(-c2cn(CC[C@H]3CC[C@@H](NC(C)=O)[C@H](CO)O3)nn2)c1 | / | 0 | / | / | / | / | /
CCCc1cc(=O)n2c([nH]c3ccccc32)c1C#N | 54* | / | 0 | 2 | -5 | + | 195*
Cc1c(Br)c(C(=O)NCc2cc3cc(Cl)ccc3[nH]2)nn1C | 66* | -1 | 11 | 4 | -1 | 85* | 84*
COc1cccc(CNC(=O)c2ccc3c(c2)N(C)CCS3)c1OC | 88* | 1 | -9 | 13 | 12 | 49* | 45*
CN1CCc2c(sc3nc(SCC(=O)N4CCOCC4)nc(N)c23)C1 | 54* | / | -1 | -3 | -4 | 9 | 5
COc1ccc(NC(=O)N2CCC3(CC2)CN(C(C)=O)[C@@H](CO)c2[nH]c4cc(OC)ccc4c23)cc1 | / | 1 | / | / | / | / | /
O=C(NCC1CC1)[C@H]1[C@H](CO)[C@H]2Cn3c(ccc(-c4cccnc4)c3=O)[C@@H]1N2C(=O)C1CCC1 | / | 0 | / | / | / | / | /
c1ccc2c(c1)ccc1ccccc12 | 5 | 1 | 9 | 8 | -4 | / | /
COc1cc2[nH]c3c(N4CCN(c5ccccn5)CC4)ncnc3c2cc1OC | 29* | / | 0 | / | 3 | -5 | -7
CCOc1ccc2nc(NCCCNS(=O)(=O)c3ccc(F)cc3)c(C#N)cc2c1 | 40* | -1 | 8 | / | -2 | 0 | -3
COc1ccc(-c2ccnc3cc(C(=O)O)nn23)cc1 | 36* | 1 | 14 | -34 | 2 | 0 | -6
COc1ccc(NC(=O)N(C)C[C@H]2Oc3ccc(NC(=O)Cc4ccccc4)cc3C(=O)N([C@@H](C)CO)C[C@@H]2C)cc1 | / | 1 | / | / | / | / | /
COc1ccc(Cc2noc(CN3CCCN(Cc4ccc(F)cc4)CC3)n2)cc1OC | 59* | 0 | -3 | -7 | 21 | 58* | 40*
CCS(=O)(=O)N[C@@H]1CC[C@H](CC(=O)NC2Cc3ccccc3C2)O[C@H]1CO | / | -4 | / | / | / | / | /
CN1C(=O)c2cc(NC(=O)Cc3ccccc3)ccc2OC[C@@H]2O[C@@H](CC(=O)NC3CCC3)CC[C@@H]21 | / | 0 | / | / | / | / | /
COc1ccc(/C=N/NC(=O)c2nc(Cl)c(Cl)c(N)c2Cl)cc1COc1ccc(F)cc1F | 29* | / | 24 | -4 | 14 | 4 | -2
CCCCNC(=O)c1cc2c(=O)n3cccc(C)c3nc2s1 | 74* | 0 | 24 | -10 | 2 | + | +
COc1ccc(CNC(=O)C[C@H]2C[C@H](C(=O)N3CCCCC3)[C@@]3(C)c4[nH]c5cc(-c6ccco6)ccc5c4CCN3C2=O)cc1OC | 28* | 1 | 10 | -3 | 8 | 79* | 56*
Clc1ccc(-c2cccc3nccn23)c(Cl)c1 | 15 | 1 | 6 | -6 | 11 | / | /
Cc1ccccc1-c1nnc2n1N=C(c1ccc(O)c(O)c1)CS2 | / | / | / | -8 | / | / | /
CC1=C/C(=C/N(C)C)C(=O)O1 | 2 | -1 | -2 | 3 | -1 | / | /
COc1cccc(NC(=O)N(C)C[C@@H]2Oc3ncc(C4=CCCCC4)cc3C(=O)N([C@H](C)CO)C[C@H]2C)c1 | / | -1 | / | / | / | / | /
CCCN(C)C[C@@H]1Oc2cc(C#Cc3cccc(OC)c3)ccc2S(=O)(=O)N([C@H](C)CO)C[C@@H]1C | / | -1 | / | / | / | / | /

Source: PubChem
